From PubChem BioAssay AID588463 (National Center for Advancing Translational Sciences (NCATS), 2011)
Among all 1,200 compounds or so, about 15 (1%) were called active. Inconclusive results (about 7%) are left out. Calls come from the whole dose curve; as a rule, active = well fitted activation curve with a large enough effect; inconclusive = small, poorly fitted or top-dose-only effect; inactive = flat fitted curve, though single readings scatter. The list comes from a sample in which actives are over-represented; it also holds similar structures and randomly drawn compounds.

target: Beta-2 adrenergic receptor (Homo sapiens) (UniProt P07550); assay: qHTS assay of beta-arrestin-biased ligands of beta2-adrenergic receptor: Hit Validation; conditions: cell-based beta-arrestin recruitment to beta2AR; Potency: activation; series mostly up to 46.1 µM; activation: at the top concentration;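 for activation: plate controls were DMSO for no effect and maximal isoproterenol or metaproterenol response for full effect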
Source text: The concept of biased agonism is an emerging concept of molecular pharmacology which proposes that seven transmembrane receptors (7TMRs) or G protein-coupled receptors (GPCRs), exist in multiple signaling conformations and complexes and that ligands (either agonists or antagonists) can induce signaling biased responses for distinct signal transduction cascades.
Furthermore, accumulating evidence over the last decade has drawn attention to a novel function of beta-arrestins as signal transducers that scaffold various signaling molecules upon activation of 7TMRs. […] This beta-arrestin-biased signaling presumably leads to distinct physiological outcomes from those by G protein activation.
Additionally, the active receptor conformations which […] on this beta-arrestin signaling are likely different from those activating G protein signaling
The goal of this screening project will be to discover and optimize novel beta-arrestin-biased ligands for beta2-AR signaling. A luminescent cell-based assay for beta2-AR-mediated agonism, known as the Tango assay, has been validated in which ligand binding of a recombinant beta2-AR and subsequent recruitment of a recombinant beta-arrestin lead to the release of the transcriptional activator tTA, which upregulates transcription of a tTA-responsive luciferase gene.
NIH Molecular Libraries Probe Production Network [MLPCN]
NIH Chemical Genomics Center [NCGC]
PI: Bryan Roth (UNC) and Bob Lefkowitz (Duke)
NCGC Assay Protocol Summary:
Tango cells were dispensed into white, solid, tissue-culture-treated 1536-well plates at 1500 cells/well in DMEM, containing 1% fetal bovine serum (FBS). Then, 23 nL of compounds or DMSO were delivered to each well using a pin tool. Plates were incubated at 37 degrees C, 5% CO2 for 18 hr. Then 2.5 uL luminescent substrate mix (in-house prepared: 150 mM Tris-Cl, pH 7.6, 3 mM MgCl2, 1% Triton X-100, 5 mM DTT, 0.5 mM CoA, 0.15 mM ATP, 0.44 mM D-luciferin, final concentrations) was added to each well. Plates were then incubated for 15 minutes at room temperature, and subsequently measured on a ViewLux plate reader for luminescent signal using a clear filter with a 10 second exposure and 2x binning. The %Activity was determined from the corrected luminescence values.
Concentration-response curves were fitted to the signals arising from the resulting luminescence. The concentration-effect curves were then classified based on curve quality (r2), response magnitude and degree of measured activity, and compounds were subsequently categorized based on their curve class.
Keywords: biased agonism, beta2-AR, beta-arrestin, GPCR, 7TMR, Tango, luminescence, MLSMR, MLPCN, NIH Roadmap, qHTS, NCGC
Potency is the fitted concentration of half-maximal effect.

Beta-2 adrenergic receptor (Homo sapiens), sequence (P07550 whole entry, looked up): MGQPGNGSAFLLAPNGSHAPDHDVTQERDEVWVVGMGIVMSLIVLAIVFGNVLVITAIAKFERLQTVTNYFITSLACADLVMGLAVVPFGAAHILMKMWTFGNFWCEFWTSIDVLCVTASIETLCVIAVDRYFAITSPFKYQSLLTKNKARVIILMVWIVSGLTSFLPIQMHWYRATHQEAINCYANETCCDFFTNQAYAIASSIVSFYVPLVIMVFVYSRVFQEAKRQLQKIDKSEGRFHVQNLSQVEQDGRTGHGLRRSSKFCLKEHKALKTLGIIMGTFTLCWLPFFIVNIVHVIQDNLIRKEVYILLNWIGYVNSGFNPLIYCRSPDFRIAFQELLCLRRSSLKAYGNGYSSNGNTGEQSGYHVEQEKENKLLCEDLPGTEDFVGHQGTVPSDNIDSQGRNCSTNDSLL

activation, inactive:
CCn1nnnc1SCC(=O)Nc1nc2ccc(OC)cc2s1 -0.634%
CC(C)c1nnc(NC(=O)c2cnccn2)s1 0.236%
COCCNC(=S)NN=C1CCC(c2ccccc2)CC1 (stereo unspecified) -3.79%
FC(F)(F)c1nc2ccccc2nc1N/N=C\c1ccccc1 -2.93%
COc1ccc2nc(NC(=S)N(C)C)sc2c1 -2.69%
COc1ccc(N2C(=O)C3C(C2=O)C(C(=O)c2ccccc2)N2CCCC32)cc1 (stereo unspecified) -0.0662%
CC(=O)O[C@H]1C2OC(=O)C(C)=C2[C@@H]2OC(=O)[C@]3(CCC4OC41C)OC23 (stereo partly specified) -1.78%
COc1ccccc1-[n+]1c(C)cc(/C=C2\Sc3ccccc3N2C)cc1C 4.51%
COc1ccc(NC(=S)Nc2ccccn2)c(OC)c1 -1.86%
CCOC(=O)C1CCN(Cc2cnc(Oc3ccc(N)cc3)s2)CC1 -1.52%
CCOC(=O)/C(C#N)=C/Nc1ccsc1C(=O)OC -3.19%
O=C(NCCN1CCOCC1)c1ccccc1Cl 0.534%
CCc1cc(=O)oc2cc3occ(C)c3cc12 -1.07%
COC(=O)CSc1ccc2nnc(-c3ccc(OC)c(OC)c3)n2n1 -2.65%
Cc1ccccc1OCC(=O)N/N=C/c1sc(=O)n(Cc2cccc(C(=O)O)c2)c1Cl -1.41%
O=C(N/N=C/c1ccc(-c2ccccc2[N+](=O)[O-])o1)[C@H]1C[C@@H]1c1ccccc1 4.62%
Cc1ccc(S(=O)(=O)Nc2cccnc2)cc1 -2.88%
Cc1nc(COC(=O)c2ccc(S(=O)(=O)N3CCCC3)cc2)cs1 -0.855%
CC(=O)N1CCN(CC(=O)c2ccc(Br)cc2)CC1 -1.68%
COc1ccc(NC(=S)NC(=O)c2ccc(Br)o2)cc1 -3.83%
COc1ccc(CN2CCCC(C(=O)c3ccc(SC)cc3)C2)cc1Cn1cccn1 (stereo unspecified) 0.256%
Cc1ccccc1NS(=O)(=O)c1ccc2oc(=O)ccc2c1 -3.24%
O=C1NC(c2ccc(-c3ccccc3[N+](=O)[O-])o2)C(C(=O)c2ccc(F)cc2)C(O)(C(F)(F)F)N1 (stereo unspecified) -4.07%
Cc1ccc(N=C2NC(=O)/C(=C/C=C/c3ccco3)S2)cc1 -2.91%
O=C(COC(=O)c1cc(=O)c2ccccc2o1)Nc1ccc2ccccc2c1 -3.15%
C/C(=N\NC(=S)NCCc1ccccc1)c1ccc(Cl)cc1Cl -2.3%
Cc1ccc(/C=C/C(=O)c2ccccc(=O)c2O)c(C)c1 0.972%
CC(NC(=O)NNC(N)=S)(C(F)(F)F)C(F)(F)F -2.46%
CC(=O)/C(=N\Nc1ccc(Cl)cc1Cl)Sc1cccc2cccnc12 -3.04%
C/C(=N\NC(=S)NCc1ccccc1)c1ccc2ccccc2c1OC(F)F -2.23%
COc1ccc(N(CC(=O)N2CCCC2)S(C)(=O)=O)cc1 -3.72%
CCC(=O)Nc1cccc(-c2nnc(SCC(=O)c3ccccc3)n2C)c1 -3.27%
S=c1[nH]c(-c2ccccc2)cn1/N=C/c1cccs1 -3.12%
CCCn1c(-c2ccc(F)cc2)n[nH]c1=S -4.3%
COc1ccc(/C=C(\C#N)C(=O)OCC(=O)NCc2ccccc2)cc1 -4.17%
O=C(OCC1CC(c2ccccc2)=NO1)c1ccco1 (stereo unspecified) 0.568%
O=C(O)c1ccc(C2Nc3ccccc3C(=O)N2Cc2ccccc2)cc1 (stereo unspecified) -0.733%
Cc1cccc(NNC(=S)Nc2c(C)cccc2C)c1 -0.528%
CC(C)(O)C(=O)NN(C(=O)c1ccccc1)c1ccc2ccccc2c1 -2.62%
CC(C)C(=O)COc1c2occc2cc2ccc(=O)oc12 -4.07%
O=C(CNc1cccc(Cl)c1)c1ccc(Br)cc1 -2.41%
CCCNC(=O)CN(c1ccccc1)S(=O)(=O)c1ccc(OC)c(OC)c1 -3.31%
O=C(O)CCC(=O)N1N=C(c2ccccc2)CC1c1ccc2nccnc2c1 (stereo unspecified) -2.51%
CCOc1ccc(/C=N/NC(=S)NC2CC3CCC2C3)cc1 (stereo unspecified) -0.951%
CCCCn1c(Cc2ccccc2)n[nH]c1=S -2.41%
CCOc1ccccc1N=Nc1c(C)[nH]n(C(N)=S)c1=O -1.78%
COc1ccc2ccccc2c1/C=N/NC(=S)NCCN1CCOCC1 -2.79%
O=C(N/N=C/c1cccs1)c1cncc(Br)c1 -2.47%
COc1ccc(-c2cn3cccnc3n2)cc1F -3.26%
COc1ccccc1CN1C[C@@H]2C[C@@H](c3ccc4nsnc4c3)N3CCC[C@@]23C1=O -1.58%
O=C(NC(=S)N1CCCCCC1)c1ccccc1Cl -2.85%
CC1CCCN(C(=O)Cn2nnc(-c3ccc(F)cc3)n2)C1 (stereo unspecified) -0.544%
Cc1nn(-c2ccccc2)c(C)c1/C=N/NC(=O)CSc1nnc(SCc2ccccc2Cl)s1 -0.869%
O=C(CNCc1ccccc1Cl)Nc1ccc2c(c1)OCCO2 -0.278%
Cc1cccnc1NC(=S)Nc1ccc(Br)cc1Cl -1.9%
Cc1cccc(NC(=S)NC2CCCC2)n1 -2.16%
CCCn1c(Nc2nc3ccccc3n2C)nc2ccccc21 -2.95%
CN1CCN(c2ccc(C(F)(F)F)cc2NC(=O)c2ccco2)CC1 -3.16%
Cc1ccccc1NC(=O)c1c([N+](=O)[O-])c(C(C)(C)C)nn1C -1.26%
O=C(N/N=C\C=C\c1ccco1)C1COc2ccccc2O1 (stereo unspecified) -2.32%
CCOc1ccc2nc(NC(=S)N(C)C)sc2c1 -1.49%
COc1ccc2c(c1)c(=O)c(C(=O)c1ccccc1)cn2Cc1ccc(C)cc1 -0.974%
CCc1n[nH]c(=S)n1/N=C/c1ccc(N(CC)CC)cc1 -2.67%
CN1CCN(C(=S)NC(=O)c2ccc(Br)cc2)CC1 -0.998%
CCCCC(=O)NC(c1cccc([N+](=O)[O-])c1)c1c(OC(C)=O)ccc2ccccc12 (stereo unspecified) -2.28%
CCN1CCN(C(=S)NC(=O)c2cccc(Br)c2)CC1 -2.87%

Potency, active:
Cc1ccc(-n2c(SCC(=O)NCc3ccco3)nc3c(sc4ccccc43)c2=O)cc1 13 µM
CCC(=O)N1CCC2(CC1)Oc1ccc(Cl)cc1C(=O)C21CC(c2ccccc2)=NO1 (stereo unspecified) 20.6 µM
CCC(NC(C)C)C(O)c1ccc(O)c2[nH]c(=O)ccc12 (stereo unspecified) 0.0164 µM
CCCC(=O)NC(c1ccc(OC)cc1)c1ccc2cccnc2c1O (stereo unspecified) 4.11 µM
COc1ccc(Cl)cc1C(Nc1cccnc1)c1ccc2cccnc2c1O (stereo unspecified) 16.4 µM
